Data from PubChem BioAssay (NCI).
The panel holds about 79,000 compounds, 15% with a hit somewhere; the sample as a whole holds those more often. The source made the active and inactive calls. Rule as the data show it: active = growth inhibition above about 70%; inactive = the rest.

Columns and labels:
[1] = NCI Yeast Anticancer Drug Screen. Data for the wt1 strain (AID 149);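 also: 0% = growth of vehicle-treated wt1 cultures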; settings: S. cerevisiae wt1 strain (SPY 50644) growth inhibition, hits give high values
Outline: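 Vehicle-normalised growth inhibition; strain wt1; compound exposure.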

[2] = NCI Yeast Anticancer Drug Screen. Data for the rad50EPP+ strain (AID 151);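 also: 0% = growth of vehicle-treated control cultures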; settings: S. cerevisiae rad50 mutant strain, hits give high values
Outline: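 Growth inhibition read against vehicle controls in rad50EPP+ yeast, a strain altered in DNA damage repair, after compound exposure.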

[3] = NCI Yeast Anticancer Drug Screen. Data for the rad50 strain (AID 155);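 also: 0% = growth of vehicle-only cultures of the same strain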; settings: S. cerevisiae rad50 strain growth inhibition, hits give high values
Outline: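 A DNA repair-deficient yeast mutant serves as the test organism; compound-induced growth inhibition is calculated against vehicle-treated cells.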

[4] = NCI Yeast Anticancer Drug Screen. Data for the mec2-1 strain (AID 157); settings: S. cerevisiae mec2-1 strain, hits give high values
Outline: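 Yeast mec2-1 mutant treated with compound. Readout: growth inhibition vs vehicle controls.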

[5] = NCI Yeast Anticancer Drug Screen. Data for the rad14 strain (AID 159);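 also: 0% = growth of vehicle-treated control cultures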; settings: S. cerevisiae rad14 strain growth inhibition, hits give high values
Outline: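 Vehicle-treated cultures served as the baseline for growth inhibition of a DNA repair-mutant yeast strain exposed to each compound.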

[6] = NCI Yeast Anticancer Drug Screen. Data for the sgs1 mgt1 strain (AID 161);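 also: 0% = growth of cultures given vehicle only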; settings: S. cerevisiae sgs1 mgt1 strain, hits give high values
Outline: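 Read-out: growth inhibition vs vehicle controls. Cells: mutant yeast strain deficient in DNA damage repair.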

[7] = NCI Yeast Anticancer Drug Screen. Data for the CLN2oe strain (AID 163);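 also: 0% = growth of vehicle-only control cultures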; settings: S. cerevisiae CLN2oe strain, hits give high values
Outline: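 Read-out: yeast growth inhibition, expressed relative to vehicle-only controls. The strain bears an engineered cell-cycle alteration.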

[8] = NCI Yeast Anticancer Drug Screen. Data for the cln2 rad14 strain (AID 165);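 also: 0% = growth equal to vehicle treated cultures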; settings: S. cerevisiae cln2 rad14 strain, hits give high values
Outline: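 cln2 rad14 yeast strain; compound exposure; growth inhibition read vs vehicle controls.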

[9] = NCI Yeast Anticancer Drug Screen. Data for the bub3 strain (AID 167); settings: S. cerevisiae bub3 mutant strain, hits give high values
Outline: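 Inhibition values come from growth of compound-treated mutant yeast normalised to vehicle-treated controls.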

[10] = NCI Yeast Anticancer Drug Screen. Data for the wt2 strain (AID 169);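 also: 0% = growth of vehicle-treated yeast cultures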; settings: S. cerevisiae wt2 strain growth inhibition, hits give high values
Outline: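 Read-out: growth inhibition versus vehicle-treated control cultures after compound exposure of the yeast strain.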

[11] = NCI Yeast Anticancer Drug Screen. Data for the mlh1 strain (AID 171);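 also: 0% = growth of vehicle-treated control cultures of the same strain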; settings: S. cerevisiae mlh1 strain growth inhibition, hits give high values
Outline: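 Read-out: growth inhibition versus vehicle controls. Strain: engineered yeast with a defined DNA repair or cell cycle defect, compound-treated.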

[12] = NCI Yeast Anticancer Drug Screen. Data for the sgs1 strain (AID 173);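 also: 0% = growth of vehicle-only control cultures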; settings: S. cerevisiae sgs1 mutant, hits give high values
Outline: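 Read-out: yeast growth inhibition relative to vehicle controls, following compound exposure of a strain with a defined DNA repair/cell cycle alteration.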

[13] = NCI Yeast Anticancer Drug Screen. Data for the mlh1 rad18 strain (AID 175); settings: S. cerevisiae mlh1 rad18 strain growth inhibition, hits give high values
Outline: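 Yeast w/ defined DNA-repair lesions; compound exposure; growth vs vehicle controls → % inhibition.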

[14] = NCI Yeast Anticancer Drug Screen. Data for the rad18 strain (AID 177); settings: S. cerevisiae rad18 mutant growth inhibition, hits give high values
Outline: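 Readout: growth inhibition vs vehicle controls. Cells: genetically altered yeast strain, DNA repair defect.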

[15] = at 5.0 µM (retest, dose inferred, filed as 0.5)
[16] = at 50.0 µM (retest, dose inferred, filed as 5.0)

Measured: growth inhibition

Cc1cc(NC(=S)SCc2ccc(Cl)cc2)ccc1Cl
active: [1]; at 33.0 µM 98% | [1]; at 100.0 µM 98% | [2]; at 11.0 µM 92% | [2]; at 33.0 µM 99% | [2]; at 100.0 µM 99% | [3]; at 33.0 µM 97% | [3]; [16] 96% | [3]; at 50.0 µM 90.5% | [3]; at 100.0 µM 95% | [4]; at 33.0 µM 98% | [4]; [16] 97% | [4]; at 50.0 µM 92.5% | [4]; at 100.0 µM 98% | [5]; at 33.0 µM 99% | [5]; at 100.0 µM 98% | [6]; [16] 98% | [6]; at 50.0 µM 91.8% | [7]; at 33.0 µM 98% | [7]; at 100.0 µM 98% | [8]; [16] 95% | [8]; at 50.0 µM 90.5% | [9]; at 33.0 µM 99% | [9]; [16] 98% | [9]; at 50.0 µM 91.6% | [9]; at 100.0 µM 98% | [10]; at 33.0 µM 98% | [10]; at 100.0 µM 99% | [11]; at 33.0 µM 98% | [11]; at 100.0 µM 98% | [12]; at 33.0 µM 98% | [12]; at 100.0 µM 98% | [13]; [16] 96% | [13]; at 50.0 µM 90.6% | [14]; at 33.0 µM 98% | [14]; at 100.0 µM 96%
inactive: [1]; at 1.2 µM 11% | [1]; at 3.7 µM 24% | [1]; at 11.0 µM 63% | [2]; at 1.2 µM 3% | [2]; at 3.7 µM 29% | [3]; at 1.2 µM 12% | [3]; at 3.7 µM 10% | [3]; [15] 24% | [3]; at 11.0 µM 44% | [4]; at 1.2 µM -3% | [4]; at 3.7 µM 6% | [4]; [15] 0% | [4]; at 11.0 µM 29% | [5]; at 1.2 µM -4% | [5]; at 3.7 µM 22% | [5]; at 11.0 µM 46% | [6]; [15] 43% | [7]; at 1.2 µM -3% | [7]; at 3.7 µM 15% | [7]; at 11.0 µM 44% | [8]; [15] 29% | [9]; at 1.2 µM -4% | [9]; at 3.7 µM -8% | [9]; [15] 48% | [9]; at 11.0 µM 49% | [10]; at 1.2 µM -5% | [10]; at 3.7 µM 20% | [10]; at 11.0 µM 56% | [11]; at 1.2 µM -17% | [11]; at 3.7 µM -8% | [11]; at 11.0 µM 27% | [12]; at 1.2 µM -9% | [12]; at 3.7 µM -22% | [12]; at 11.0 µM 38% | [13]; [15] 11% | [14]; at 1.2 µM 13% | [14]; at 3.7 µM 35% | [14]; at 11.0 µM 69%

O=C1c2ccccc2-c2ccc(NC(=O)C3CCCCC3C(=O)O)cc21 (stereo unspecified)
active: [5]; at 100.0 µM 86% | [9]; at 11.0 µM 72% | [9]; at 33.0 µM 80% | [9]; [16] 78% | [9]; at 50.0 µM 90.5% | [9]; at 100.0 µM 90% | [10]; at 100.0 µM 80% | [11]; at 100.0 µM 77% | [12]; at 100.0 µM 85% | [14]; at 100.0 µM 72%
inactive: [1]; at 1.2 µM 0% | [1]; at 3.7 µM -2% | [1]; at 11.0 µM -1% | [1]; at 33.0 µM 7% | [1]; at 100.0 µM 40% | [2]; at 1.2 µM 4% | [2]; at 3.7 µM 15% | [2]; at 11.0 µM 22% | [2]; at 33.0 µM 34% | [2]; at 100.0 µM 55% | [3]; at 1.2 µM 4% | [3]; at 3.7 µM 5% | [3]; [15] 3% | [3]; at 11.0 µM 10% | [3]; at 33.0 µM 24% | [3]; [16] 22% | [3]; at 50.0 µM 43.1% | [3]; at 100.0 µM 64% | [4]; at 1.2 µM 4% | [4]; at 3.7 µM 6% | [4]; [15] 18% | [4]; at 11.0 µM 5% | [4]; at 33.0 µM 18% | [4]; [16] 15% | [4]; at 50.0 µM 42.6% | [4]; at 100.0 µM 67% | [5]; at 1.2 µM -2% | [5]; at 3.7 µM -12% | [5]; at 11.0 µM -2% | [5]; at 33.0 µM 1% | [6]; [15] -2% | [6]; [16] 7% | [6]; at 50.0 µM 42.3% | [7]; at 1.2 µM -9% | [7]; at 3.7 µM -5% | [7]; at 11.0 µM -10% | [7]; at 33.0 µM -2% | [7]; at 100.0 µM 40% | [8]; [15] -20% | [8]; [16] -58% | [8]; at 50.0 µM 12.7% | [9]; at 1.2 µM 44% | [9]; at 3.7 µM 55% | [9]; [15] 6% | [10]; at 1.2 µM 0% | [10]; at 3.7 µM -1% | [10]; at 11.0 µM 1% | [10]; at 33.0 µM 24% | [11]; at 1.2 µM 7% | [11]; at 3.7 µM 3% | [11]; at 11.0 µM 4% | [11]; at 33.0 µM 1% | [12]; at 1.2 µM 3% | [12]; at 3.7 µM 7% | [12]; at 11.0 µM 15% | [12]; at 33.0 µM 41% | [13]; [15] -7% | [13]; [16] 34% | [13]; at 50.0 µM 41.2% | [14]; at 1.2 µM 12% | [14]; at 3.7 µM 2% | [14]; at 11.0 µM 16% | [14]; at 33.0 µM 31%
